# From PubChem BioAssay AID1851 (National Center for Advancing Translational Sciences (NCATS), 2009)
# “And” between values parts separate entries of the source, which are not always exact repeats. Identical values can stand only once. The campaign covered roughly 16,000 compounds. About 2,600 (16%) were called active. Another 20% or so got no clear call; they are omitted. A selection follows. Unmarked numbers belong to inactive results. Calls follow the shape of the dose curve; as a rule, active = well fitted curve in the direction sought with a large enough effect; inconclusive = small, poorly fitted or top-dose-only effect, or effect the other way; inactive = no such curve, though single readings can be large or run the other way. Square brackets hold non-standard residues; d marks the D form. Peptide text beside a SMILES is read from it. * marks the point of attachment. ξ: configuration not given here. Cbz = O=C(OCc1ccccc1)*; OBn = c1ccc(CO*)cc1; ξP = O=C(O)C1CCCN1
# Target: Cytochrome P450 2D6 (Homo sapiens) (UniProt P10635)
# Sequence (P10635 whole entry, looked up): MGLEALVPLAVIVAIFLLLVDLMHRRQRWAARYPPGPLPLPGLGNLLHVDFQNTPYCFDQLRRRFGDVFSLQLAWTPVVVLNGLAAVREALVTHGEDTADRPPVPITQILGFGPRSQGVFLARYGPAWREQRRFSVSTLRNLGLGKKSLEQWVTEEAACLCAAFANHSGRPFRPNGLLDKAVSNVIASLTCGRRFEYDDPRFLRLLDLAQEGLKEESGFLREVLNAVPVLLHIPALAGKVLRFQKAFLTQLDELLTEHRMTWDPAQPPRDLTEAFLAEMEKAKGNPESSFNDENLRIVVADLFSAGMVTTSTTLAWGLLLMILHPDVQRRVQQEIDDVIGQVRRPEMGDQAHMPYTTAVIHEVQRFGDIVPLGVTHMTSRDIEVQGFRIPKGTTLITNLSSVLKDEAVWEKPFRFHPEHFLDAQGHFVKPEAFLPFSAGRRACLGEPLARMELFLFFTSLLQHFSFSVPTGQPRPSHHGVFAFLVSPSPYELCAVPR
# Assay: Cytochrome panel assay with activity outcomes
# Conditions: recombinant CYP, pro-luciferin dealkylation, luminescence, p450-cyp2d6; series mostly up to 57.1 µM; activity, negative = inhibition: at the top concentration
# % is scaled to controls: 0 for no effect and ±100 for the full control effect.
SMILES,"activity, negative = inhibition",AC50
Cc1[nH]nc(-c2ccc(O)cc2O)c1-c1ccc(Cl)cc1,,3.55 µM (active)
Cc1ccc(C(=O)Nc2ccc(Cc3ccncc3)cc2)cc1[N+](=O)[O-],,1.41 µM (active)
COc1ccc(-n2c(=O)c(-c3cn(C)c4ccccc34)nc3cnc(OC)nc32)cc1,-8.38%,
O=S(=O)(C=C(c1ccccc1)c1ccccc1)c1ccccc1,-14.5%,
CN1C(=C2C(=O)OC(C)(C)OC2=O)Sc2ccccc21,-17.7%,
Cn1c(=O)c(-c2ccc(Cl)cc2)nc2cnc(Oc3cccc(Cl)c3)nc21,0.522%,
Cc1nc(Cl)c(C#N)cc1-c1ccccc1,-1.78%,
Cc1[nH]n(-c2ccc(S(=O)(=O)O)cc2)c(=O)c1N=Nc1ccccc1,16.9% [at 11.4 µM],
COc1cc(C)ccc1OCCOc1cc(C)ccc1Cl,-13.3%,
O=C1O[C@@H]([C@H](O)[C@H](O)[C@H](O)CO)[C@@H](O)[C@@H]1O,7.22% [at 11.4 µM],
O=c1c(-c2cccs2)nc2cncnc2n1-c1ccccc1,-5.51%,
Cn1c(=O)c(-c2cc(F)cc(F)c2)nc2cnc(N3CCOCC3)nc21,-1.51%,
Cc1ccc(-c2nc3ncccn3c2NC(=O)C2CC2)cc1,-1.06%,
CC[C@H](CN(C)C)C(=O)c1ccco1,-4.86% [at 11.4 µM],
CCOC(=O)C1=C(C)N=C2c3ccccc3C(=O)C2C1c1ccc(Cl)cc1 (centres undefined),,15.8 µM (active)
Cn1c(=O)c2[nH]c(SCCN3CCOCC3)nc2n(C)c1=S,0.168% [at 11.4 µM],
CCCCNC(=O)NS(=O)(=O)c1cnccc1Sc1ccc(Cl)cc1,16.8%,
CCn1c(-c2ccccc2Cl)nn(CC(=O)Nc2ccc(OC)cc2)c1=S,-2.11%,
O=C(c1csnn1)N1CCC2(CCCN(c3ccc(-c4ccccc4)cc3)C2)CC1,-2.24%,
CCCCCOc1ccc(C(=O)NCC2(c3ccccc3)CCOCC2)cc1,,17.8 µM (active)
Cc1cccc(NC(NC(=O)c2cccnc2)C(Cl)(Cl)Cl)c1 (centres undefined),5.38%,
CCCCNC(=O)CCn1c(=S)[nH]c2cc3c(cc2c1=O)OCO3,-7.86%,
CCN1C(=O)[C@H]2[C@H]3[C@H](O)[C@H](O)C/C(=N/O[C@@H](C)c4cn([C@H](CO)Cc5ccccc5)nn4)[C@@H]3CC[C@@H]2C1=O,6.53% [at 11.4 µM] and -9.99% [at 11.4 µM],
c1csc(CNc2ccnc(-c3ccoc3)n2)c1,,3.16 µM (active)
CCC(=O)N[C@@H]1CCc2cccc(OC)c2C1,4.79%,
O=C(CNC(=O)OCc1ccccc1)NCC(=O)N1CCCC1C(=O)OCc1ccccc1 (stereo not drawn) (Cbz-Gly-Gly-[ξP]-OBn),-22.2%,

SMILES,"activity, negative = inhibition",AC50
CCOc1ccc(Cl)cc1CNCCNCC(C)O (centres undefined),,3.16 µM (active)
NC(N)=NCc1cccc(I)c1,,15.8 µM (active)
NCCOB(c1ccccc1)c1ccccc1,0.853%,
COc1cc(/C=C2/C(=N)N3C=CSC3=NC2=O)ccc1OCCCOc1c(C)cccc1C,-27.4%,
CCC(C)OC(=O)C1=C(C)NC(=O)CC1c1ccccc1OC (centres undefined),-6.88%,
N[C@@H](CC1=CS(=O)(=O)c2ccc(Cl)cc21)C(=O)O,-13.3% [at 11.4 µM],
CCN(CCCNC(=O)C1CCN(S(=O)(=O)CC)CC1)c1cccc(C)c1,,25.1 µM (active)
CCOC(=O)CSc1ncc(OC)c(Sc2ccc(Cl)cc2)n1,-24.8%,
Cn1c(SCC(=O)Nc2ccccc2)nc(O)cc1=O,-13.2%,
COC(=O)[C@@]1(Cc2ccc(F)cc2)[C@H]2c3cc(C(=O)N4CCCC4)n(Cc4cccc5ccccc45)c3C[C@H]2CN1C(=O)c1ccccc1,-0.395%,
c1ccc(C(c2ccccc2)N2CCC3(CCNCC3)CC2)cc1,-18.5%,
CCCS(=O)(=O)N1CCCC(C(=O)NCCN2CCC(Cc3ccccc3)CC2)C1 (centres undefined),,0.501 µM (active)
COc1cc(N=C(N)N=C(N)N)c2ncccc2c1,-2.16% [at 11.4 µM],
CCOC(=O)N/N=C/c1ccccc1F,-9.33%,
O=C(NCc1ccccn1)C1CC(c2ccc(Cl)c(Cl)c2)=NO1 (centres undefined),-12.1%,
N#Cc1ccc(-c2ccccc2)nc1SCC(=O)c1cccc(Cl)c1,-11.5%,
O=C(Nc1ncc(Cc2cc(Cl)ccc2Cl)s1)c1ccc([N+](=O)[O-])cc1,-22.9%,
CS(=O)(=O)N(Cc1cc2ccccc2[nH]c1=O)C1CCCCC1,-8.47%,
N#Cc1cccc(NC(=O)N2CC3(CCN(C(=O)c4ccco4)CC3)C2)c1,-5.53%,
COc1ccccc1NC(=O)CSc1nc2ccccc2cc1Cc1ccccc1,-3.55%,
O=C(CSCc1c(Cl)cccc1Cl)NCc1cccnc1,,15.8 µM (active)
Cc1ccc(-n2ccnc2SCC(=O)N(CC(C)C)C2CCS(=O)(=O)C2)c(C)c1 (centres undefined),-6.08%,
C/C(=N/S(=O)(=O)c1ccc(Cl)c(Cl)c1)OCC(C)(C)C,8.65% [at 11.4 µM],
COc1ccc(C(C(=O)NC2CCCC2)N(C(=O)c2snc(-c3ccc(F)cc3)c2N)c2ccccc2)cc1 (centres undefined),14.7%,
CCOC(=O)CN1C(=O)Nc2ccc(Br)cc2C1c1ccccc1 (centres undefined),-5.48%,
COc1ccc(Oc2ncc3nc(C)c(=O)n(C[C@H]4CCCO4)c3n2)cc1,-9.23%,

SMILES,"activity, negative = inhibition",AC50
Nc1ccc(S(=O)(=O)NC(=O)c2ccccc2)cc1,10.2% [at 25.6 µM],
CCOC(=O)c1cnc2cc(-c3ccc(C(C)(C)C)cc3)nn2c1N,-11.3%,
C/C(CCN1CCCCc2nc(C)c(C)cc21)=N\OC[C@@H](C)[C@H](OCc1ccccc1)C(C)C,-1.58% [at 11.4 µM],
CN1CCC(=C2c3ccccc3CCc3sccc32)CC1,,1.26 µM (active)
COCC(=O)N1CCN(c2ccc([N+](=O)[O-])cc2)CC1,13.8%,
O=C(O)c1ccc(C(=O)c2ccccc2C(=O)O)cc1C(=O)O,8.1% [at 11.4 µM],
CCn1c(C)nc2cc(S(=O)(=O)C(F)F)ccc21,-10.5%,
Cc1cc(C)c(NC(=O)C(C)Sc2nnc(-c3ccco3)n2-c2ccccc2)c(C)c1 (centres undefined),-4.41%,
COc1cc(/C=N/O)cc(Br)c1OCc1cccc(Cl)c1,-27.4%,
CN1CCN(NC(=O)CN2C(=O)/C(=C/c3c(Cl)cccc3Cl)SC2=S)CC1,-9.02%,
OCCN1CCN(c2nc(N3CCCCC3)nc(N3CCCCC3)n2)CC1,-15%,
Cn1cc(-c2nc3cnc(N4CCNCC4)nc3n(C)c2=O)c2ccccc21,-6.12%,
O=C(c1cc2sccc2n1Cc1ccccc1)N1CCN(c2nc3ccccc3s2)CC1,-20.2%,
Oc1cc(CN2COc3ccccc32)c(O)cc1CNC1CCCCC1,-11.4% [at 11.4 µM],
O=C(c1ccncc1)N1CCC2(CCCN(C(c3ccccc3)c3ccccc3)C2)CC1,,0.0398 µM (active)
O=C(c1ccc2c(=O)n(Cc3ccco3)c(=S)[nH]c2c1)N1CCN(c2ccccc2)CC1,-19.2%,
COc1cccc(N2CCN(C(=O)Nc3ccc4c(c3)NC(=O)CO4)CC2)c1,-13.3%,
CC(C)=CCC/C(C)=C/CC/C(C)=C/CSc1ccccc1C(=O)O,6.75%,
COc1ccc(-c2nc(C#N)c(N3CCC(C(N)=O)CC3)o2)cc1OC,4.34%,
CC(=O)N1CCN(S(=O)(=O)c2ccccc2)C1c1ccccc1 (centres undefined),-7.43%,
CCSc1nnc(NC(=O)COc2ccc3ccccc3c2)s1,-5.34%,
CCCS(=O)(=O)N1CCCC(C(=O)NCCCN2CCN(c3ccccc3F)CC2)C1 (centres undefined),,10 µM (active)
CC(=O)C1C(c2ccccc2OC(F)F)NC(=O)NC1(O)C(F)(F)F (centres undefined),-3.96%,
Cn1cccc1C(=O)N1CCC2(CCN(Cc3ccncc3)CC2)CC1,-13.4%,
O=C(O)c1cc(S(=O)(=O)N2CCCCC2)ccc1F,7.06%,
COc1ccc(C(=O)n2nc(-c3ccccc3)nc2SC)cc1,-5.42%,

SMILES,"activity, negative = inhibition",AC50
O=C(c1cnccn1)N1CCC2(CC1)CN(c1cccc(-c3ccccc3)c1)C2,-1.37%,
CCCC1c2c(ccc3ccccc23)Oc2ccc3ccccc3c21,4.73% [at 11.4 µM],
COc1cccc(NC(=O)COC(=O)c2c3c(nc4ccccc24)CCC(C)C3)c1 (centres undefined),,7.94 µM (active)
CN(CCC(=O)O)S(=O)(=O)c1ccccc1,4.74% [at 11.4 µM],
COc1ccc2[nH]cc(CCNc3ccnc(-c4cccnc4)n3)c2c1,,1.26 µM (active)
O=C(/C=C/c1ccc(Cl)cc1)NCCN1CCOCC1,-7.23%,
C=CCC(C(=O)OC)(C(=O)OC)c1ccc([N+](=O)[O-])cn1,-11.8%,
CC(=O)NC1(c2cccc(F)c2)CCN(CC(=O)NC(C)C)CC1,18.6%,
COc1ccc(C2C(C(=O)c3ccco3)=C(O)C(=O)N2Cc2cccnc2)cc1OC (centres undefined),29.8%,
COC(=O)c1c(C)[nH]c(C)c1C(=O)c1ccccc1Cc1ccccc1,-2.67%,
Cc1nc2ccccn2c1C(=O)N/N=C/c1ccccc1[N+](=O)[O-],8.78%,
CCCn1c(-c2ccccc2)nc2c(=O)n(C)c(=O)[nH]c21,19.4%,
CC(/C=C/c1ccco1)=N/NC(=O)c1ccccc1Cl,-12.5%,
COC(=O)[C@H](C)[C@H]1C[C@]1(C)[C@H](NC(=O)OCc1ccccc1)c1ccccc1,5.73%,
CN(CC(=O)N1CCN(c2ccccc2)CC1)S(=O)(=O)c1cnc[nH]1,,14.1 µM (active)
Cc1nn(Cc2ccc(Cl)cc2)c(C)c1NC(=O)CSc1nc2c(c(C(F)(F)F)n1)CCc1ccccc1-2,-21.3%,
O=[N+]([O-])c1cccc2c[nH]nc12,18.5%,
CSC1=N/C(=C\c2ccc3c(c2)OCO3)C(=O)S1,-11.1%,
CC(=O)NCCNc1ncnc2ccc(-c3ccoc3)cc12,-3.64%,
CC(C)(C)c1ccc(C(=O)c2c[nH]c(C(=O)NCCCn3ccnc3)c2)cc1,,5.01 µM (active)
COc1cccc(Cn2c(=O)c(-c3ccccc3)nc3cnc(N4CCN(C)CC4)nc32)c1,8.89%,
CCNc1ncc2nc(-c3ccc(F)cc3)c(=O)n(-c3ccccc3)c2n1,,0.1 µM (active)
CCCCCCc1nc2ccccc2c(=O)n1NC(=O)c1c(O)c2c(n(CC(C)C)c1=O)CCCC2,22.7%,
CCN(C(=O)Cn1c(=O)oc2ccccc21)c1cccc(C(F)(F)F)c1,-17.9%,
COc1cccc(-c2ccc3ncnc(NCc4cccs4)c3c2)c1,,10 µM (active)
CC1(C)CC(=O)c2cnc(N)nc2C1,32.6%,
